Screening results: PubChem BioAssay, National Center for Advancing Translational Sciences (NCATS)
Most compounds without a hit are left out; they make up all but 9.2% or so of the library.
LMNA splice mod = changes lamin A minigene splicing in HeLa cells | AID 1487 | HeLa LMNA splicing GFP/RFP minigene ratio, 48 h | hit rate 0.01% among 200,000 | Potency, µM (highest dose often 46.1 µM), for the others: at the top dose ratio change, negative = inhibition, most hits filed as inhibitors; active = well fitted inhibition curve with a large enough effect in the signal ratio, with a control signal flat, not every such curve was filed as active; inconclusive = small, poorly fitted or top-dose-only effect, or effect the other way, or a change in a side signal; the % refers to the signal ratio; also: % is scaled to controls: 0 for no effect and ±100 for the full control effect
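S3 HeLa stable clones carrying a lamin A-EGFP splicing minigene plus DsRed2 were seeded at 600 cells/well in Opti-MEM with 2% FBS, pin-dosed and incubated 48 h at 37°C. Acumen cytometry (488 nm) gave the GFP/RFP total-intensity ratio.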
HTT cytoprotect = Huntington cell model cytoprotection by ATP luminescence. PC12 HTT-Q103 induced, cytoprotection, ATP luminescence, 40 h. Potency, µM (titrated, usually from 56.4 µM), without a hit: cytoprotection (ATP increase), actives largely listed as activators. hit rate 0.14% among 230,000. AID 1471; active = well fitted curve in the direction sought with a large enough effect; inconclusive = small, poorly fitted or top-dose-only effect, or another doubt; inactive = no such curve, though single readings can be large; an effect the other way counts as inactive or inconclusive; also: % of control where 0% means no effect; nearly all actives have a fitted effect of over 45% in size
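Quantitative HTS on tebufenozide-induced (100 nM) PC12 cells expressing HTTQ103 exon 1–GFP; compounds tested as a concentration series; survival measured via cellular ATP.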
HPGD block = inhibitors of human 15-hydroxyprostaglandin dehydrogenase (HPGD) | P15428 | AID 894 | purified HPGD, NADH fluorescence kinetic, PGE2 substrate | Potency, µM, for the others: at the top dose activity change, negative = inhibition, hits mostly inhibitors | hit rate 4.3% among 150,000; also: % is scaled to controls: 0 for no effect and ±100 for the full control effect
Target sequence (P15428 whole entry, looked up): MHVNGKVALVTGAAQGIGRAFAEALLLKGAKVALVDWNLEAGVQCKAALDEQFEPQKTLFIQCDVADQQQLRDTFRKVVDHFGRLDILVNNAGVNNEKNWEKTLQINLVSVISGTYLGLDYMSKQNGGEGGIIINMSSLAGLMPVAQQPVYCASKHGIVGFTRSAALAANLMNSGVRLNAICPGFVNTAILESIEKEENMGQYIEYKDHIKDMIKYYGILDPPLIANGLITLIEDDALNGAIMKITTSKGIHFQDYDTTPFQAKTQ
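20 nM HPGD preincubated 15 min at room temperature with compound in 50 mM Tris-HCl pH 8, 0.01% Tween 20. Started with 1 mM NAD+ and 30 uM prostaglandin E2; NADH fluorescence (360/450 nm) read 5 times over 30-s intervals, last minus first.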
ALDH1A1 inh = ALDH1A1 (human) enzyme inhibition. Potency, µM (highest dose often 75.3 µM), for the others: at the highest dose activity, negative = inhibition, hits mostly inhibitors. AID 1030. hit rate 7.3% among 220,000. Purified ALDH1A1, NADH fluorescence, propionaldehyde substrate;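 also: plate controls were no enzyme wells and a reference inhibitor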
HttQ103 aggreg = mutant huntingtin aggregation inhibition | PC12 HttQ103-GFP aggregates, Acumen cytometry, 40 h | Potency, µM (series often up to 46.1 µM), for the others: at the highest dose activity change, negative = inhibition, actives largely listed as inhibitors | hit rate 1.1% among 220,000; active = well fitted curve in the direction sought with a large enough effect; inconclusive = small, poorly fitted or top-dose-only effect, or another doubt; inactive = no such curve, though single readings can be large; an effect the other way counts as inactive or inconclusive; also: % is scaled to controls: 0 for no effect and ±100 for the full control effect; nearly all actives have a fitted effect of over 60% in size
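Read-out: GFP aggregate count by laser scanning cytometer (488 nm excitation, 500-530 nm emission, 1–25 µm objects >6 SD above background). Cells: PC12, inducible HTTex1-Q103-GFP, 100 nM tebufenozide; compounds titrated.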
JMJD2E inh = blocks human JMJD2E demethylase activity | JMJD2E catalytic domain, FDH-coupled NADH fluorescence (FDH is formaldehyde dehydrogenase) | Potency, µM (highest dose often 57.1 µM), for inactives: at the highest dose activity change, negative = inhibition, hits mostly inhibitors | hit rate 1.6% among 230,000 | B2RXH2;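 also: 0% = wells with enzyme and -100% = buffer wells without enzyme; nearly all actives have a fitted effect of over 50% in size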
Target sequence (B2RXH2 1-337 limits assumed): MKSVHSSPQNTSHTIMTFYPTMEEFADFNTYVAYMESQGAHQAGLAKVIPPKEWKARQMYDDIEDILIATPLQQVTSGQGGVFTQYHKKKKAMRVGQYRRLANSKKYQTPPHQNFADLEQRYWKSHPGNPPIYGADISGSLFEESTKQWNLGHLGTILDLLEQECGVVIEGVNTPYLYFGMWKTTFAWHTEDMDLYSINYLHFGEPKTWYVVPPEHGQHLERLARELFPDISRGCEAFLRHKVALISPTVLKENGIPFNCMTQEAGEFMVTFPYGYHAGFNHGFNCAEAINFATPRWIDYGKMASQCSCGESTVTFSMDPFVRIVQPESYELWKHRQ
The depositor's hits bear a star; [ ] = remark or other dose. Unless noted, calls follow the shape of the dose curve; as a rule, active = well fitted inhibition curve with a large enough effect (not every such curve was filed as active); inconclusive = small, poorly fitted or top-dose-only effect, or another doubt; inactive = no such curve, though single readings can be large or run the other way. Potency is read from the fitted curve at half-maximal effect.

What do the screens show for `C[Se]CC[C@H](N)C(=O)O`?
HTT cytoprotect: -1.3%; HttQ103 aggreg: 4.2%

What do the screens show for `Cc1ccc(C(=O)/C=C/C(=O)O)cc1`?
LMNA splice mod: inconclusive; HTT cytoprotect: -32.2%[10 µM]; HPGD block: inconclusive; ALDH1A1 inh: 0.447µM*; HttQ103 aggreg: inconclusive; JMJD2E inh: -14.3%

What do the screens show for `Cc1ccsc1C(=O)OCC(=O)N1CCN(C(=O)c2ccco2)CC1`?
LMNA splice mod: -23.7%[46 µM]; HTT cytoprotect: 24.8%[10 µM]; ALDH1A1 inh: -14.3%; HttQ103 aggreg: 10.9%; JMJD2E inh: -4.3%

What do the screens show for `Cn1cc(C=O)c2ccccc21`?
HTT cytoprotect: 0.9%[10 µM]; ALDH1A1 inh: 2.82µM*; HttQ103 aggreg: 3.3%[9.22 µM]; JMJD2E inh: -3.4%

What do the screens show for `COc1ccccc1C(=O)NCC1(N2CCN(C)CC2)CCCCC1`?
LMNA splice mod: 2.0%[46 µM]

What do the screens show for `Cc1ccc(S(=O)(=O)c2c[nH]c3cc4c(cc3c2=O)OCO4)cc1`?
HTT cytoprotect: -18.3%[10 µM]; HttQ103 aggreg: -31.4%[9.22 µM]; JMJD2E inh: inconclusive

What do the screens show for `CC(C)CC(=O)c1c[nH]c(C(=O)N2CCN(Cc3ccccc3)CC2)c1`?
LMNA splice mod: inconclusive; HTT cytoprotect: 9.2%[10 µM]; ALDH1A1 inh: inconclusive; HttQ103 aggreg: 11.1%; JMJD2E inh: 4.1%

Results for O=C(CSc1nnc(Cn2nnc(-c3ccccc3)n2)n1-c1ccccc1)Nc1ccccc1 ?
LMNA splice mod: 15.9%; HTT cytoprotect: 2.3%; HPGD block: -7.4%; ALDH1A1 inh: 4.47µM*; HttQ103 aggreg: 16.7%; JMJD2E inh: -3.3%

What do the screens show for `O=C(NCc1ccccc1)c1cc2ccccc2o1`?
LMNA splice mod: 1.2%[46 µM]; HTT cytoprotect: 9.5%; HPGD block: 17.8µM*; ALDH1A1 inh: inconclusive; HttQ103 aggreg: 24.1%; JMJD2E inh: -0.9%

How did CCNC(=S)NNC(=O)c1nn(C)c(C)c1Cl do in these assays?
ALDH1A1 inh: 8.2%; HttQ103 aggreg: 14.2%; JMJD2E inh: -26.1%

How did CCc1nc(N[C@@H](CC(C)C)C(=O)O)c2oc3ccccc3c2n1 do in these assays?
LMNA splice mod: 6.8%[0.0737 µM]; HTT cytoprotect: 2.9%; HPGD block: -9.1%; ALDH1A1 inh: 0.891µM*; HttQ103 aggreg: 6.3%; JMJD2E inh: 3.0%

What do the screens show for `CCn1c(=O)cc(OCC(=O)NCc2ccco2)c2ccccc21`?
LMNA splice mod: -5.6%; HTT cytoprotect: 5.3%; HPGD block: -25.0%; ALDH1A1 inh: inconclusive; HttQ103 aggreg: 29.0%; JMJD2E inh: -0.5%

What do the screens show for `CNc1ccc(/C=C2\COc3ccccc3C2=O)cc1[N+](=O)[O-]`?
LMNA splice mod: 13.0%; HTT cytoprotect: 1.6%; HPGD block: 1.58µM*; ALDH1A1 inh: 14.0%; HttQ103 aggreg: 8.1%; JMJD2E inh: 1.3%

Results for S=c1[nH]nc(-c2cc(-c3ccco3)[nH]n2)n1-c1cccc2ccccc12 ?
LMNA splice mod: 0.1%; HTT cytoprotect: 0.8%; HPGD block: 11.2µM*; ALDH1A1 inh: inconclusive; HttQ103 aggreg: 26.0%; JMJD2E inh: -5.9%

Results for O=C(/C=C/c1ccccc1)c1ccc(O)cc1O ?
HTT cytoprotect: -10.6%; HPGD block: 15.8µM*; ALDH1A1 inh: inconclusive; JMJD2E inh: inconclusive

What do the screens show for `C/C=C/Cn1c(SCc2ccccc2)nc2c1c(=O)[nH]c(=O)n2C`?
LMNA splice mod: 10.3%; HTT cytoprotect: -25.2%[10 µM]; HPGD block: 20µM*; ALDH1A1 inh: 14.1µM*; HttQ103 aggreg: 6.7%; JMJD2E inh: 1.3%

What do the screens show for `CC(C)(C)C1=CC=C(C(C)(C)C)C(=O)C1=O`?
HTT cytoprotect: 3.1%[10 µM]; ALDH1A1 inh: 1.58µM*; HttQ103 aggreg: 4.7%[9.22 µM]; JMJD2E inh: -13.3%

What do the screens show for `COc1ccccc1C1C2=C(CC(C)(C)CC2=O)Nc2nnnn21` (stereo not given)?
LMNA splice mod: -12.2%; HTT cytoprotect: 4.5%[10 µM]; HPGD block: -12.4%; ALDH1A1 inh: 25.1µM*; HttQ103 aggreg: -2.0%; JMJD2E inh: -5.4%

Results for O=C1C(=O)N(Cc2cccc([N+](=O)[O-])c2)c2ccccc21 ?
LMNA splice mod: 4.3%; HTT cytoprotect: -84.5%[10 µM]; HPGD block: inconclusive; ALDH1A1 inh: 0.0501µM*; HttQ103 aggreg: inconclusive; JMJD2E inh: 4.6%

Results for CO[C@@H]1/C=C\O[C@]2(C)Oc3c(C)c(O)c4c(O)c(c(/C=N\N5CCN(C)CC5)c(O)c4c3C2=O)NC(=O)/C(C)=C\C=C/[C@H](C)[C@H](O)[C@H](C)[C@H](O)[C@H](C)[C@H](OC(C)=O)[C@@H]1C ?
HTT cytoprotect: 0.2%

Results for CCCCc1ccc(N2C(=O)[C@@H]3C(CC(N)=O)NC4(C(=O)Nc5ccc(F)cc54)[C@@H]3C2=O)cc1 (stereo not given in full) ?
LMNA splice mod: -7.8%; HTT cytoprotect: -15.3%; HPGD block: -12.3%; ALDH1A1 inh: 14.1µM*; HttQ103 aggreg: 18.4%; JMJD2E inh: 0.2%

How did Cc1nc(OCC(=O)c2ccc(Cl)cc2)c(C#N)c2c1COC(C)(C)C2 do in these assays?
LMNA splice mod: 11.5%; HTT cytoprotect: -12.9%; HPGD block: -12.6%; ALDH1A1 inh: inconclusive; HttQ103 aggreg: inconclusive; JMJD2E inh: 4.7%

What do the screens show for `Cc1ccc(Cn2c(Sc3ncccn3)nc3c2c(=O)[nH]c(=O)n3C)cc1`?
LMNA splice mod: -2.0%; HTT cytoprotect: 4.7%[1.9 µM]; HPGD block: -5.4%; ALDH1A1 inh: -2.3%; HttQ103 aggreg: 1.1%; JMJD2E inh: 9.6%

Results for CCOc1ccc(S(=O)(=O)Nc2ccc(O)c(Sc3ncn[nH]3)c2)cc1 ?
LMNA splice mod: inconclusive; HTT cytoprotect: 32.5%[10 µM]; HPGD block: -10.9%; ALDH1A1 inh: -12.1%; HttQ103 aggreg: 2.5%; JMJD2E inh: -0.1%

How did COC(=O)C1C(=O)c2c([nH]c(C(=O)OC3CCCC3C)c2C)CC1C (stereo not given) do in these assays?
LMNA splice mod: -15.1%; HTT cytoprotect: -13.1%[10 µM]; HPGD block: -4.9%; ALDH1A1 inh: 12.6µM*; HttQ103 aggreg: inconclusive; JMJD2E inh: 3.3%

What do the screens show for `CCNC(=O)c1c(O)c2ccccc2[nH]c1=O`?
LMNA splice mod: 5.1%; HTT cytoprotect: 15.0%; HPGD block: -7.0%; ALDH1A1 inh: -1.5%; HttQ103 aggreg: -7.3%; JMJD2E inh: inconclusive

How did COc1ccc(NC(=O)c2cc(-c3ccc(O)cc3)on2)cc1OC do in these assays?
HTT cytoprotect: -8.2%

Results for O=C(COc1ccccc1)NCC(=O)N/N=C/c1cccs1 ?
LMNA splice mod: 3.0%; HTT cytoprotect: 6.9%; HPGD block: -18.2%; ALDH1A1 inh: 22.4µM*; HttQ103 aggreg: -1.4%; JMJD2E inh: -8.3%

What do the screens show for `CN1CCN(C(=O)c2ccc(CSc3nc4ccncc4n3Cc3ccc(F)cc3)cc2)CC1`?
LMNA splice mod: inconclusive; HPGD block: 15.8µM*; ALDH1A1 inh: -2.4%; HttQ103 aggreg: -25.1%; JMJD2E inh: -0.4%
